Screens (PubChem BioAssay)
The list is not random: actives were taken first. Their share in the collection is about 27%.
CYP2C9 act = CYP2C9 (human) activation | P11712 | recombinant CYP2C9, luciferin-H conversion, luminescence; stronger effect = higher value; factor 1 = untreated enzyme, 0 = blocked | activation factor at 5 µM | 96,000 tested, 1.4% active | AID 1024;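 active means activation factor of 2 or more for CYP2C9 at a 5 µM dose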
CYP2C19 inhib = human CYP2C19 inhibition. P33261. CYP2C19 Supersomes, luciferin-H EGE luminescence, 30 min. inhibition, % at 5 µM. 96,000 tested, 21% active. AID 778;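 active means CYP2C19 inhibition above a set limit at 5 µM in the primary screen, cut at about 50% in these data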
Target sequence (P33261 whole entry, looked up): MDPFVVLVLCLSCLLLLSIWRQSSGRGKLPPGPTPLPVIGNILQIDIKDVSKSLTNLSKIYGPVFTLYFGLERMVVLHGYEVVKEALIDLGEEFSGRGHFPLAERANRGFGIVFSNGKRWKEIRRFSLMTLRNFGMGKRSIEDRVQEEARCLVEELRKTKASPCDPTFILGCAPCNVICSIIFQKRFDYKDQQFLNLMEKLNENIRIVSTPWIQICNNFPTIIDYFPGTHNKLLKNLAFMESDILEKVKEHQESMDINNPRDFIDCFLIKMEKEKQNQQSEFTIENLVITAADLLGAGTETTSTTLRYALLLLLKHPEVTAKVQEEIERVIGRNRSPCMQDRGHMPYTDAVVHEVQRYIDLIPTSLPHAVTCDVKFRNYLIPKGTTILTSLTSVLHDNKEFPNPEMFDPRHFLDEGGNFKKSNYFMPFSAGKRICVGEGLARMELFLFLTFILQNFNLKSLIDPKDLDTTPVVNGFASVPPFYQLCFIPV
CYP2C19 act = cytochrome P450 2C19 (human) activation | P33261 | recombinant CYP2C19, luciferin-H EGE luminescence; stronger effect = higher value; 0 = fully inhibited enzyme, 1 = untreated enzyme | activation factor at 5 µM | 96,000 tested, under 10 active | AID 1025;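 active means activation factor of at least 2 at 5 µM in the primary screen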
Cav3 T inh = blocks human Cav3.2 T-type calcium channel; Cav3.2-expressing cells, Fluo-4 calcium fluorescence FDSS; stronger effect = lower value; B-score at 10 µM; 100,000 tested, 4% active;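 active means single-dose well whose peak fluorescence ratio is a statistical outlier from its plate by either plate-standardised score or position-corrected B-score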
CYP2C9 inh = blocks human cytochrome P450 2C9. CYP2C9 Supersomes, luciferin-H conversion, luminescence. inhibition, % at 5 µM. 96,000 tested, 20% active. AID 777;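 active means blocking of liver enzyme CYP2C9 beyond about 50% at 5 µM, limit read from the data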
Pyk2 oligo antag = blocks oligomerization of human Pyk2 in cells. Q14289. Q293 cells, Pyk2 FERM NanoBiT luminescence; stronger effect = lower value. z-score (the deposit names both 25 µM and 10 µM). 99,000 tested, 0.83% active. AID 1347419;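 active means Z-score of -3 or lower, scaled per plate to the spread of control and sample wells; inactive means z-score above -3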;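 further: negative z-score means lost luminescence so less FERM oligomerization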
Each line names hits and unclear results; the compound was inactive in the other large screens.

CNc1ccc(C(O)(C(F)(F)F)C(F)(F)F)cc1C(O)(C(F)(F)F)C(F)(F)F	CYP2C19 inhib 75, Cav3 T inh -7.1, CYP2C9 inh 53
CCOC(=O)c1c(-c2ccc(C)o2)csc1N	CYP2C19 inhib 58.8
Cc1cc(C)nc(N(C#N)Cc2ccccc2)n1	CYP2C9 act 2
COc1ccc(OC)c(NC(=O)C2CCN(Cc3cnn(-c4ccccc4)c3-n3cccc3)CC2)c1	Cav3 T inh -8.65
Cn1c(=O)c2c(nc(CN3CCN(c4ccccc4)CC3)n2Cc2c(F)cccc2Cl)n(C)c1=O	none
Nc1nc(NC(=O)c2cccnc2)nn1-c1ccccc1	none
COc1cccc(NS(=O)(=O)Cc2ccccc2)c1	none
Cn1nnnc1SCC(=O)Nc1ccccc1C(=O)NCc1ccccc1	none
CC(C)N1CC=C2C(C#N)=C(N)C(C#N)(C#N)[C@H](c3ccoc3)[C@H]2C1	Cav3 T inh -4.56 (no result: Pyk2 oligo antag)
Cc1ccc(-c2csc3ncn(/N=C/N(C)C)c(=O)c23)o1	CYP2C19 inhib 74.2
Cc1ccc(C)c(S(=O)(=O)Nc2ccccc2C(=O)Nc2ccccc2N2CCOCC2)c1	CYP2C19 inhib 94.3, Cav3 T inh -4.9, CYP2C9 inh 97.1
Cc1ccc(N(CC(O)CN2CCOCC2)S(=O)(=O)c2ccc3ccccc3c2)cc1 (configuration not stated)	CYP2C9 inh 52.3
CCOC(=O)C1CCN(C(=O)/C=C/c2ccccc2OC)CC1	CYP2C9 act 2.6, CYP2C19 inhib 51.0
Cc1ccc(-c2nn(C)c(=O)c3ccccc23)cc1CNS(C)(=O)=O	CYP2C9 act 2.3
CCOC(=O)C1CCN(C(=O)c2ccc(OC)cc2OC)CC1	none
CS(=O)(=O)N(CC(=O)NC1CCCCC1)c1cccc(Cl)c1	none
O=C1NC(=S)N/C1=C\c1cccc([N+](=O)[O-])c1	none
Cc1n[nH]c(C)c1-c1nc2ccccc2[nH]1	none (no result: CYP2C9 act, CYP2C19 inhib, CYP2C19 act, CYP2C9 inh)
COc1ccccc1NC(=O)CSc1nc(O)cc(=O)[nH]1	none
CSCC[C@H](NC(=O)c1nn(C)c(=O)c2ccccc12)c1nc2ccccc2[nH]1	CYP2C9 inh 94.2
c1cnc2c(c1)ccc1cccnc12	none (no result: CYP2C9 act, CYP2C19 inhib, CYP2C19 act, CYP2C9 inh, Pyk2 oligo antag)
CCC(=O)n1nc(-c2ccc(OC)cc2)nc1SC	none (no result: CYP2C9 act, CYP2C19 inhib, CYP2C19 act, CYP2C9 inh)
O=C(OC(C(=O)NCC1CCCO1)c1ccccn1)c1cccs1 (configuration not stated)	none
Cc1ccc(NC(=S)/C(=C(\[O-])c2ccc(C)c([N+](=O)[O-])c2)[n+]2ccccc2)cc1C	CYP2C9 inh 69 (no result: Pyk2 oligo antag)
CCN(CC)C(=O)CNC(=S)N(CCCN1CCOCC1)Cc1cccs1	none (no result: CYP2C9 act, CYP2C19 inhib, CYP2C19 act, Cav3 T inh, CYP2C9 inh)
COc1cccc(C2C(C#N)=C(N)Oc3cc(C)oc(=O)c32)c1OC (configuration not stated)	CYP2C9 inh 74
COCCn1c(SCc2cccnc2)nnc1-c1c[nH]c2ccccc12	CYP2C19 inhib 75.1, CYP2C9 inh 55.0 (no result: Pyk2 oligo antag)
CCCc1ccc(Oc2c(-c3ccc(O)c(C)c3O)n[nH]c2C)cc1	CYP2C19 inhib 100, CYP2C9 inh 98
CC1(C)CC2CC(C)(CN2S(=O)(=O)c2ccc(C(=O)Nc3ccc(Cl)c(S(=O)(=O)N4CCOCC4)c3)cc2)C1 (configuration not stated)	CYP2C9 inh 62.1 (no result: Cav3 T inh)
CCOC(=O)C(NC(C)=O)(Nc1ccc(F)cc1)C(F)(F)F (configuration not stated)	CYP2C19 inhib 63
CC(=O)Nc1ccc(S(=O)(=O)NCCSCc2ccc(Cl)cc2Cl)cc1	CYP2C19 inhib 57, CYP2C9 inh 81
CCOC(=O)c1c(C)c2c(n1C)CCC/C2=N\O	CYP2C19 inhib 60
CCc1cc(=O)oc2cc(C)c(CN3CCCC3)c(O)c12	none
CCOC(=O)C1=C(c2ccccc2)OC(N)=C(C#N)C1c1cccs1 (configuration not stated)	none
COC(=O)N/N=C/c1c(C)c(C(=O)c2ccc(F)cc2)n2ccccc12	none (no result: CYP2C9 act, CYP2C19 inhib, CYP2C19 act, Cav3 T inh, CYP2C9 inh)
O=C(Nc1cccc(C(F)(F)F)c1)/C(=C/c1ccco1)NC(=O)c1cccs1	none (no result: Cav3 T inh)
